Reference: PubChem BioAssay (Tox21)
The source made the active and inactive calls. Where a call stands in place of a potency, no number is given. The call rests on the fitted dose curve.

assay: G protein-coupled receptor (GPCR) small molecule agonists, calcium flux assay: HEK293 wild type cell line counter screen (AID 1920065); conditions: HEK293 WT calcium flux, fluorescence, agonist mode; series mostly up to 57.6 µM
Text: U.S. Tox21 Program National Center for Advancing Translational Sciences [NCATS] Division of Preclinical Innovation [DPI] U.S. Environmental Protection Agency [EPA] National Institutes of Environmental Health Sciences [NIEHS] National Toxicology Program [NTP] U.S. Food and Drug Administration [FDA] Assay overview: The increased intracellular calcium release that occurred upon G protein-coupled receptor (GPCR) activation led to the frequent use of calcium flux assays to detect GPCR activation. For the purpose of studying and screening compounds that may activate GPCR, receptor-overexpressing models were typically generated using Hek293 wild-type (WT) cells. In order to eliminate the compounds that may have induced calcium release for non-specific activation, a counter-assay utilizing calcium flux on Hek293 WT cells was performed. The data were formulated in order to serve as a control for any calcium flux detection utilizing Hek293 cells with either GPCR overexpression or gene modification. The procurement of Hek293 WT cells from ATCC. Fluorescence intensity can be utilized to determine the activation of the compound in a calcium flux assay. As a counter control, this cell line was utilized to screen the Tox21 10K compound library.
Assay Protocol Summary: Hek293 cells were dispensed at 1500cells/4uL/well in 1536-well black wall/clear bottom plates using a multidrop dispenser. After the assay plates were incubated at a 37 C/5% CO2 incubator for 18 hours, 4 uL of Calcium Dye Solution was added to each well. The plates were incubated at 37 C for 1 hour. For agonist mode, 23 nL of compounds dissolved in DMSO, positive control (ATP) or DMSO only was transferred to the assay plate by a pin tool station. The fluorescence intensity in the plates was measured using FDSS 7000EX kinetic plate reader with a filter set of Ex/Em=480/540 for 3 min at 1 sec intervals. Each test compound was measured at 15 concentrations and in triplicates.

Row | Compound | Potency
1 | CSc1ccc(Oc2ccc(S(N)(=O)=O)cc2CN(C)C)cc1C | inactive
2 | CN(C)c1ccc(O)c2c1C[C@H]1C[C@H]3[C@H](N(C)C)C(=O)C(C(N)=O)=C(O)[C@@]3(O)C(=O)C1=C2O | inactive
3 | CCCc1ccc(OC)cc1 | inactive
4 | OCCc1ccncc1 | inactive
5 | CC(=O)Oc1ccc([N+](=O)[O-])cc1CCl | inactive
6 | C=CCOC(=O)c1ccc(C(=O)OCC=C)c(C(=O)OCC=C)c1 | inactive
7 | C#C[C@]1(O)CC[C@H]2[C@@H]3CCc4cc(OC5CCCC5)ccc4[C@H]3CC[C@@]21C | inactive
8 | CSc1ccc(/C=C2/C(C)=C(CC(=O)O)c3cc(F)ccc32)cc1 | inactive
9 | Cc1cc(O)ccc1O | inactive
10 | CC(=O)c1ccc(C)cc1 | inactive
11 | c1ccc(-c2nc3ccccc3[nH]2)cc1 | inactive
12 | Brc1cc2ccccc2c2ccccc12 | inactive
13 | CC(C)CO | inactive
14 | Nc1nc2ccc(OC(F)(F)F)cc2s1 | inactive
15 | OCCOc1cccc(OCCO)c1 | inactive
16 | c1ccc(-c2ccccc2-c2ccccc2)cc1 | inactive
17 | CC(CCO)CCCC(C)(C)O (stereo not given) | inactive
18 | O=S(=O)(O)c1cc(S(=O)(=O)O)c2c(N=Nc3ccccc3)c(O)ccc2c1 | inactive
19 | CC(=O)c1ccc2c(c1)N(CCCN1CCC(CCO)CC1)c1ccccc1S2 | inactive
20 | Sc1nc2ccccc2s1 | inactive

Row | Compound | Potency
21 | OC[C@H]1O[C@@H](n2cnc3c(=S)nc[nH]c32)[C@H](O)[C@@H]1O | inactive
22 | C[C@H](CS)C(=O)N1CCC[C@H]1C(=O)O | inactive
23 | CN1CCN(CCCN2c3ccccc3Sc3ccc(S(=O)(=O)N(C)C)cc32)CC1 | inactive
24 | CCO/C=C1\N=C(c2ccccc2)OC1=O | inactive
25 | CCN1CCOCC1 | inactive
26 | C=C(C)C(=O)OCCOC1CC2CC1C1C=CCC21 (stereo not given) | inactive
27 | CCCCCCCCCCl | inactive
28 | COc1cc(-c2ccc(=O)[nH]n2)ccc1OC(F)F | inactive
29 | CN1[C@@H]2CC(OC(=O)[C@H](CO)c3ccccc3)C[C@H]1[C@@H]1O[C@@H]12 (stereo not given in full) | inactive
30 | Clc1sc(Cl)c(Cl)c1Cl | inactive
31 | COc1ccc(OC(F)(F)F)cc1CN[C@H]1CCCN[C@H]1c1ccccc1 | inactive
32 | CCCC/C=C/CCCCO | inactive
33 | CCCC[N+](C)(CCCC)CCCC | inactive
34 | Cn1cnc2c(=O)[nH]c(N)nc21 | inactive
35 | O=C(NO)C1(NS(=O)(=O)c2ccc(Oc3ccc(F)cc3)cc2)CCOCC1 | inactive
36 | CCC(C)n1ncn(-c2ccc(N3CCN(c4ccc(OC[C@H]5CO[C@](Cn6cncn6)(c6ccc(Cl)cc6Cl)O5)cc4)CC3)cc2)c1=O (stereo not given in full) | inactive
37 | CCCOc1ccc(S(=O)(=O)N2CCN(CC)CC2)cc1-c1nc2c(CC)n(Cc3ccccn3)nc2c(=O)[nH]1 | inactive
38 | CCCNCC(O)COc1ccccc1C(=O)CCc1ccccc1 (stereo not given) | inactive
39 | C=C[Si](OCC)(OCC)OCC | inactive
40 | FB(F)F | inactive
